# Columns and labels:
# Experiment in all cases: DAPPL (digital affinity profiling via proximity ligation, sequencing); 10 mM Tris-HCl pH 7.5, 50 mM NaCl, 1 mM DTT, 4% glycerol, room temperature, 30 min; GST-TFs on glutathione beads, 16-mer random dsDNA library, 0.1% formaldehyde crosslink after washing; high values mean tight binding
# [1] = target: T1, FEV (Homo sapiens, UniProt Q99581 1-238); conditions: protein: recombinant; tags: N-terminal GST; dsDNA, one strand shown
# T1 sequence: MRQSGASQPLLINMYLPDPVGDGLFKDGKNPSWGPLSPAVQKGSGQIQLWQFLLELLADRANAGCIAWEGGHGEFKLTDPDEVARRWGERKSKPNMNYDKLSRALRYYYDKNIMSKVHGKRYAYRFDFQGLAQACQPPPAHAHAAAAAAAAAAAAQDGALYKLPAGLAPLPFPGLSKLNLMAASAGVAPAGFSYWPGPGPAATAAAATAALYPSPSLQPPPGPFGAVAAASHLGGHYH
# Method in brief: (§1)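 Beads coated with glutathione captured GST-fused human transcription factors that had been expressed in yeast, and the factors were then given DNA barcodes and pooled with a tag-only sample. The pools were incubated with 200 nmole of a random double-stranded 16-mer DNA library in Tris/NaCl/DTT/glycerol buffer for 30 min at room temperature, washed, crosslinked with 0.1% formaldehyde and proximity-ligated with BsaI/T4 ligase at 37 °C for 1 h. PCR amplification and Illumina NextSeq500 sequencing came last. Binding signal is each hexamer's read frequency for a factor divided by its frequency for the tag-only sample.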
# [2] = target: ETV5 (Homo sapiens, UniProt P41161 1-510); conditions: protein: recombinant; tags: N-terminal GST; dsDNA, one strand shown
# ETV5, sequence (P41161 whole entry): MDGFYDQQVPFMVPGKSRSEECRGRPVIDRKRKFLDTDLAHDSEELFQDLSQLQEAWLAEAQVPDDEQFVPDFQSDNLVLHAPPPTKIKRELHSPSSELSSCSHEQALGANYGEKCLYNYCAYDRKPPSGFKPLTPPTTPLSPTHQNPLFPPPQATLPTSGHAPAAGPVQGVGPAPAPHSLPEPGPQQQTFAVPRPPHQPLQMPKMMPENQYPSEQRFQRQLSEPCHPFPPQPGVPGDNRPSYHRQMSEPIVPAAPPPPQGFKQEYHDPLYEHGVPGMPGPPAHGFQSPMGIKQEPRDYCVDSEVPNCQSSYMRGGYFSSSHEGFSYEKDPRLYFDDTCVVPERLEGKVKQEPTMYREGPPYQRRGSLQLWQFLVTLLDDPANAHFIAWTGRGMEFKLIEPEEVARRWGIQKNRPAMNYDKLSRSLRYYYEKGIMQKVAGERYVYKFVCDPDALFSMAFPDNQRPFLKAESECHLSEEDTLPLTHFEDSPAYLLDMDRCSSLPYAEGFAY
# Method in brief: as §1
# [3] = target: HSF1 (Homo sapiens, UniProt Q00613 1-529); conditions: protein: recombinant; tags: N-terminal GST; chain copies: 3; dsDNA, one strand shown
# HSF1, sequence (Q00613 whole entry): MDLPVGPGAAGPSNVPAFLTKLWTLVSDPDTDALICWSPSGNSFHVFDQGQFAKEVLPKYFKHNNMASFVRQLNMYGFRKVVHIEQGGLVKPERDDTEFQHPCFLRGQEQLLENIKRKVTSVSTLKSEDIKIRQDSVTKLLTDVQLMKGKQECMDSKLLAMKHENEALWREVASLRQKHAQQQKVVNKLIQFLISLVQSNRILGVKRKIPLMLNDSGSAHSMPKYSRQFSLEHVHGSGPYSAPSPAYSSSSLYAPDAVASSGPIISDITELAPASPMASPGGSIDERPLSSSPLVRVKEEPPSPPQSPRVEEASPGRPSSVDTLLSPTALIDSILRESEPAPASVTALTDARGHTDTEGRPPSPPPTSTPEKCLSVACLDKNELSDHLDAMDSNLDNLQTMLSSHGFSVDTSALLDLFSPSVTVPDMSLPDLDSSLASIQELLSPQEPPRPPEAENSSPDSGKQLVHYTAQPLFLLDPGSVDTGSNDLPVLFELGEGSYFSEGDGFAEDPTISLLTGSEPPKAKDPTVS
# Method in brief: as §1
# [4] = target: T2, SPIC (Homo sapiens, UniProt Q8N5J4 1-248); conditions: protein: recombinant; tags: N-terminal GST; dsDNA, one strand shown
# T2 sequence: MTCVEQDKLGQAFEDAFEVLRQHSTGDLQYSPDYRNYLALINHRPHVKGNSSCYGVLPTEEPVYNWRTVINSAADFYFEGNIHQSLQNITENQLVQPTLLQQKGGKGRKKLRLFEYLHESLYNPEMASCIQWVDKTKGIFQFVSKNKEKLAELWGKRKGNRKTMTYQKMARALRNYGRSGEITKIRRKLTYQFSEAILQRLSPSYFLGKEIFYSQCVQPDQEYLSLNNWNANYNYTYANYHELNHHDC
# Method in brief: as §1
# [5] = target: ELF4 (Homo sapiens, UniProt Q99607 1-663); conditions: protein: recombinant; tags: N-terminal GST; dsDNA, one strand shown
# ELF4, sequence (Q99607 whole entry): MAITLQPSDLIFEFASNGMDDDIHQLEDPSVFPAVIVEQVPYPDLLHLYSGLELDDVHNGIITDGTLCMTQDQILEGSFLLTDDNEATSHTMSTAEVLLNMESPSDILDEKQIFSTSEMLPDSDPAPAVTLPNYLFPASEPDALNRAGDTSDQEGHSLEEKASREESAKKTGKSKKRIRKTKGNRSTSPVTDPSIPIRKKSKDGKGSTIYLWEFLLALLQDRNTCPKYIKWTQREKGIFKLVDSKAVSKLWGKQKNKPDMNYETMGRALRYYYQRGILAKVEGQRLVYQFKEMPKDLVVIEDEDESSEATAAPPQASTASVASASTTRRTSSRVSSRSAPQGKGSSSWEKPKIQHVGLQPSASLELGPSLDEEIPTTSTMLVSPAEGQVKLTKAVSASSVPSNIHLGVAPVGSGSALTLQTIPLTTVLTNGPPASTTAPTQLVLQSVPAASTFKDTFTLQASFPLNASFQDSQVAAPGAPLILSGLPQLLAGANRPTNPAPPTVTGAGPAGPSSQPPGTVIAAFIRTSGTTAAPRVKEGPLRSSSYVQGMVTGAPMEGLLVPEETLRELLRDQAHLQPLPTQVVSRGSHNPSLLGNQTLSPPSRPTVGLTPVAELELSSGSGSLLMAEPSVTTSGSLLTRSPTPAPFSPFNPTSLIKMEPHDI
# Method in brief: as §1
# [6] = target: T3, ELK4 (Homo sapiens, UniProt P28324-2 1-405); conditions: protein: recombinant; tags: N-terminal GST; dsDNA, one strand shown
# T3 sequence: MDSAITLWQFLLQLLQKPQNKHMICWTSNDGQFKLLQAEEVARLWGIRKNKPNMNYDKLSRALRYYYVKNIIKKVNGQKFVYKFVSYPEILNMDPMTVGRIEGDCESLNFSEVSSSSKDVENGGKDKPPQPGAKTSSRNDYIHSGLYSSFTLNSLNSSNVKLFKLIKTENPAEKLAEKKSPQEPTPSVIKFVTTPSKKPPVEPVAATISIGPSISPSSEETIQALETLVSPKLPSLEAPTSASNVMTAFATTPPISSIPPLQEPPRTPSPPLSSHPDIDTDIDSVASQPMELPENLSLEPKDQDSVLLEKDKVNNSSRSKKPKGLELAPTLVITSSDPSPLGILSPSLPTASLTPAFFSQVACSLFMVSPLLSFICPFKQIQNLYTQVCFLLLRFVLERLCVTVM
# Method in brief: as §1
# [7] = target: T4, ETV2 (Homo sapiens, UniProt O00321 1-342); conditions: protein: recombinant; tags: N-terminal GST; dsDNA, one strand shown
# T4 sequence: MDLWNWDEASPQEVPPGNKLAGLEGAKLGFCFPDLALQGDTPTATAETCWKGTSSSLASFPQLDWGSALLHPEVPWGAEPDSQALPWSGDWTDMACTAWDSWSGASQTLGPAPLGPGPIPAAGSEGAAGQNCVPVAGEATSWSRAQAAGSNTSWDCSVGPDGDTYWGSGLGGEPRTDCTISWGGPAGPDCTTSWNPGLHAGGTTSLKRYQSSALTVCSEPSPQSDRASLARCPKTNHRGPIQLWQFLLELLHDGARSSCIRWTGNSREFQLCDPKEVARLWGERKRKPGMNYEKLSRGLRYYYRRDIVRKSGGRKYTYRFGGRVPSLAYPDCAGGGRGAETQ
# Method in brief: as §1
# [8] = target: T5, ELF3 (Homo sapiens, UniProt P78545 1-371); conditions: protein: recombinant; tags: N-terminal GST; dsDNA, one strand shown
# T5 sequence: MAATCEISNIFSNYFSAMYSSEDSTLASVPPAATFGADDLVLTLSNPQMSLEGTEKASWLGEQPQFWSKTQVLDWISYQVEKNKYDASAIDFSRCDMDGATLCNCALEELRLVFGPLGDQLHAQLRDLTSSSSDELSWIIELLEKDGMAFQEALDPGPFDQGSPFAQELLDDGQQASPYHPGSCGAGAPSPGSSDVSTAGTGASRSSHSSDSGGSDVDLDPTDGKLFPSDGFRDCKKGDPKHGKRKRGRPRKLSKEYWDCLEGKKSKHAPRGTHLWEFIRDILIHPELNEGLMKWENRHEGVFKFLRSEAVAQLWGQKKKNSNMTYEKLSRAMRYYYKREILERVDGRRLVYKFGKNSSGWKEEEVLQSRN
# Method in brief: as §1
# [9] = target: CRX (Homo sapiens, UniProt O43186 1-299); conditions: protein: recombinant; tags: N-terminal GST; dsDNA, one strand shown
# CRX, sequence (O43186 whole entry): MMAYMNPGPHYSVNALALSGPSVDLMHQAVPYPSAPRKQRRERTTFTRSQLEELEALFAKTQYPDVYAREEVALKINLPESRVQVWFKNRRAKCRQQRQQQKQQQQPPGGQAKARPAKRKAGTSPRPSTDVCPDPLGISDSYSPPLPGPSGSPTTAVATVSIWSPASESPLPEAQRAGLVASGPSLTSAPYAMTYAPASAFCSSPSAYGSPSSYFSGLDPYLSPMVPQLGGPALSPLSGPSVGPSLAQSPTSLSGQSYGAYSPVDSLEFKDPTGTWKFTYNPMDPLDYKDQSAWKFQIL
# Method in brief: as §1
# [10] = target: ETV1 (Homo sapiens, UniProt P50549 1-477); conditions: protein: recombinant; tags: N-terminal GST; dsDNA, one strand shown
# ETV1, sequence (P50549 whole entry): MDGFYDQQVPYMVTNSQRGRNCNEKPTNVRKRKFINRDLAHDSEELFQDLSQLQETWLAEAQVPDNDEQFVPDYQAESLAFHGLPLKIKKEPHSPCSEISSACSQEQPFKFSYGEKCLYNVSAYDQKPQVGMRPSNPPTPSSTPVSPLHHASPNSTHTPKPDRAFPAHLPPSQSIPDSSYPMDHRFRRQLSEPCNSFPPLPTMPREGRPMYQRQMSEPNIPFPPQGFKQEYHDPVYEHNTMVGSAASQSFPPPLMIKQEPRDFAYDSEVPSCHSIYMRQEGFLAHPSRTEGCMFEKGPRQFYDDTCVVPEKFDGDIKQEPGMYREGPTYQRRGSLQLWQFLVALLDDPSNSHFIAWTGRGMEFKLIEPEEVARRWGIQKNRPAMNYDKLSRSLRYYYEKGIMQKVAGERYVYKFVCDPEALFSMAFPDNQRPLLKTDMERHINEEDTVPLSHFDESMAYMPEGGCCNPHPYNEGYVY
# Method in brief: as §1
# [11] = target: T6, ERF (Homo sapiens, UniProt P50548 1-548); conditions: protein: recombinant; tags: N-terminal GST; dsDNA, one strand shown
# T6 sequence: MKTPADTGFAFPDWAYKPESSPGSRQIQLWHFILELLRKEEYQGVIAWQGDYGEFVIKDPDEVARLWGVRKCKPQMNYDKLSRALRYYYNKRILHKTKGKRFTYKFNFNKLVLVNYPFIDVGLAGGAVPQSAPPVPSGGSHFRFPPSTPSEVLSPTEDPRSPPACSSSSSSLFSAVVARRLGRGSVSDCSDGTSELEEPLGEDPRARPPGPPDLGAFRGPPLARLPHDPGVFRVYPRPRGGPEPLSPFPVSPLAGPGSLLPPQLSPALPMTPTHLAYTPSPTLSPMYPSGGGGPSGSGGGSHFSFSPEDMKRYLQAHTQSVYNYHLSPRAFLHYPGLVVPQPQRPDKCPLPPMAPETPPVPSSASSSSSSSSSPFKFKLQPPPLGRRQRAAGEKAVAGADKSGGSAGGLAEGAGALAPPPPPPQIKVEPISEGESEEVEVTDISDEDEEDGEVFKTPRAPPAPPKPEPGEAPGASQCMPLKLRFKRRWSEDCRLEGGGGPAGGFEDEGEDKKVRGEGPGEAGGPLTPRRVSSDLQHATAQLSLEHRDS
# Method in brief: as §1
# [12] = target: T7, ETV3L (Homo sapiens, UniProt Q6ZN32 1-361); conditions: protein: recombinant; tags: N-terminal GST; dsDNA, one strand shown
# T7 sequence: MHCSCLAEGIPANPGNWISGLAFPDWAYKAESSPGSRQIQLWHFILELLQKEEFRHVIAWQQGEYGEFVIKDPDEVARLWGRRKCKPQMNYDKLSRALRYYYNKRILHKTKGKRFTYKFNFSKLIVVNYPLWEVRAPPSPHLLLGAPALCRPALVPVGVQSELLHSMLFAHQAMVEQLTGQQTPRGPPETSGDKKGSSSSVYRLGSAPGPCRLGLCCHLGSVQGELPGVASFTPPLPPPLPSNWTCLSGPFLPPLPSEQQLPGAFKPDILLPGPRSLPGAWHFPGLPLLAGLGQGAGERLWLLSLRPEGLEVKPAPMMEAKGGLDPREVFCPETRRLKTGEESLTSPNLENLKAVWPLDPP
# Method in brief: as §1
# [13] = target: T8, ETS2 (Homo sapiens, UniProt P15036 1-469); conditions: protein: recombinant; tags: N-terminal GST; dsDNA, one strand shown
# T8 sequence: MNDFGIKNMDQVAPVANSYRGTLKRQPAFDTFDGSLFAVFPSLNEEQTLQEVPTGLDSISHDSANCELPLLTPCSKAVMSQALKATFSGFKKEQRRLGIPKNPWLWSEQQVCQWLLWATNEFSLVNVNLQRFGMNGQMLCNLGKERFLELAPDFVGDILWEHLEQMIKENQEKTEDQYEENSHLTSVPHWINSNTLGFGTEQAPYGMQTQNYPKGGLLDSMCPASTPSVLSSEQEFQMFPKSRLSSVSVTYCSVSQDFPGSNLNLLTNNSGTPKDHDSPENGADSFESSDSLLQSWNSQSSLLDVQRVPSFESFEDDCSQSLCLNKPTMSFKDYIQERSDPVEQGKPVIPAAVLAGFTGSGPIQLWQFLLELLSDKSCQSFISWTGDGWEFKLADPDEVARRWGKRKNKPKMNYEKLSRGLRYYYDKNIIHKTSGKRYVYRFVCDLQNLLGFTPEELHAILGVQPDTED
# Method in brief: as §1
# [14] = target: T9, SPDEF (Homo sapiens, UniProt O95238 1-335); conditions: protein: recombinant; tags: N-terminal GST; dsDNA, one strand shown
# T9 sequence: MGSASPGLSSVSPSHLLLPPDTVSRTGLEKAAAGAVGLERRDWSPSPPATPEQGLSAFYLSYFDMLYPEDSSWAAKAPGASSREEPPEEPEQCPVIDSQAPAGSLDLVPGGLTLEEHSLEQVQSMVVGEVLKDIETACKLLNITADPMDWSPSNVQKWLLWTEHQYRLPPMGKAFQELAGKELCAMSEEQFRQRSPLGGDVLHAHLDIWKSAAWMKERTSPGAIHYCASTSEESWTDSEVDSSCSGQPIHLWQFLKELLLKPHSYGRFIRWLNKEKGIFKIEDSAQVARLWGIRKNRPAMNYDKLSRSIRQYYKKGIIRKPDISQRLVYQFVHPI
# Method in brief: as §1
# [15] = target: T10, ETV7 (Homo sapiens, UniProt Q9Y603 1-341); conditions: protein: recombinant; tags: N-terminal GST; dsDNA, one strand shown
# T10 sequence: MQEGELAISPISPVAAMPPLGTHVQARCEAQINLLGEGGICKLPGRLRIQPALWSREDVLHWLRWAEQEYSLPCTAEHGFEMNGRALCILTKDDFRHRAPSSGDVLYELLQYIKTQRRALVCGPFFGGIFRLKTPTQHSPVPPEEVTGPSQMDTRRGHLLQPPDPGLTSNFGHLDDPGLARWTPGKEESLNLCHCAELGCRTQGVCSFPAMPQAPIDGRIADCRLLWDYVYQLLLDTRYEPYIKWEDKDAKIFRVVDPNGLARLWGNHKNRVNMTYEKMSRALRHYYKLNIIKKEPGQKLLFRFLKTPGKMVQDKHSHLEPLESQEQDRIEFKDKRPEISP
# Method in brief: as §1
# [16] = target: T11, ELF5 (Homo sapiens, UniProt Q9UKW6-2 1-255); conditions: protein: recombinant; tags: N-terminal GST; dsDNA, one strand shown
# T11 sequence: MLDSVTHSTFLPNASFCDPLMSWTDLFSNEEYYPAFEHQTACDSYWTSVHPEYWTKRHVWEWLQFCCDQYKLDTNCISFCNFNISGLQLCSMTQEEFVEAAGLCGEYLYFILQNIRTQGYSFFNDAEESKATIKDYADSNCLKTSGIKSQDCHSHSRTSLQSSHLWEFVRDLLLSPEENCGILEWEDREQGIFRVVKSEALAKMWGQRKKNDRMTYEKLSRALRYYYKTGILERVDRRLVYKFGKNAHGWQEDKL
# Method in brief: as §1
# [17] = target: T12, ETV3 (Homo sapiens, UniProt P41162-2 1-143); conditions: protein: recombinant; tags: N-terminal GST; dsDNA, one strand shown
# T12 sequence: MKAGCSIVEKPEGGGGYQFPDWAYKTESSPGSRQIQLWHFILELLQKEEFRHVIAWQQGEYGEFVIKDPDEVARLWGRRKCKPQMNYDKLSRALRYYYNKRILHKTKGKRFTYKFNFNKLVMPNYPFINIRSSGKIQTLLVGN
# Method in brief: as §1
# [18] = target: ETV6 (Homo sapiens, UniProt P41212 1-452); conditions: protein: recombinant; tags: N-terminal GST; dsDNA, one strand shown
# ETV6, sequence (P41212 whole entry): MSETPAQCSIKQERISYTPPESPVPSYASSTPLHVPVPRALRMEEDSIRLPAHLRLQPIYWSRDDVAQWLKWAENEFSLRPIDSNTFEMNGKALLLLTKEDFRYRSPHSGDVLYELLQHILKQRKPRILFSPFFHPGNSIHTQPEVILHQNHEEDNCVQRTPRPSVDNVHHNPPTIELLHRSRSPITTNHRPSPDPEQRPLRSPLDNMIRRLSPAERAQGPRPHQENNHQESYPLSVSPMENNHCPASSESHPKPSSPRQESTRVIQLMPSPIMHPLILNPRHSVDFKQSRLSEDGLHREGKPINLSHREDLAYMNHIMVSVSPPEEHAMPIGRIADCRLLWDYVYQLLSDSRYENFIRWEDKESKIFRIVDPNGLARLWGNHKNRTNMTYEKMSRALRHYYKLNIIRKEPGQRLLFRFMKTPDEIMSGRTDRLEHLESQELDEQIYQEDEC
# Method in brief: as §1
sequence,measurement,setting,value
ATCTGG,binding signal,[1],"1.23 fold enrichment (6-mer frequency, TF over GST control)"
same,binding signal,[2],"1.11 fold enrichment (6-mer frequency, TF over GST control)"
same,binding signal,[3],"2.08 fold enrichment (6-mer frequency, TF over GST control)"
same,binding signal,[4],"1.1 fold enrichment (6-mer frequency, TF over GST control)"
same,binding signal,[5],"1.22 fold enrichment (6-mer frequency, TF over GST control)"
same,binding signal,[6],"1.31 fold enrichment (6-mer frequency, TF over GST control)"
same,binding signal,[7],"1.23 fold enrichment (6-mer frequency, TF over GST control)"
same,binding signal,[8],"1.23 fold enrichment (6-mer frequency, TF over GST control)"
same,binding signal,[9],"1.65 fold enrichment (6-mer frequency, TF over GST control)"
same,binding signal,[10],"1.24 fold enrichment (6-mer frequency, TF over GST control)"
same,binding signal,[11],"1.25 fold enrichment (6-mer frequency, TF over GST control)"
same,binding signal,[12],"1.2 fold enrichment (6-mer frequency, TF over GST control)"
same,binding signal,[13],"1.11 fold enrichment (6-mer frequency, TF over GST control)"
same,binding signal,[14],"1.06 fold enrichment (6-mer frequency, TF over GST control)"
same,binding signal,[15],"1.14 fold enrichment (6-mer frequency, TF over GST control)"
same,binding signal,[16],"1.11 fold enrichment (6-mer frequency, TF over GST control)"
same,binding signal,[17],"1.16 fold enrichment (6-mer frequency, TF over GST control)"
same,binding signal,[18],"1.1 fold enrichment (6-mer frequency, TF over GST control)"
